Molecules are shown by their SMILES. Inconclusive results are not listed. More than one record can exist for a structure, and the calls need not agree. Active and inactive are the calls of the source. How the source made its calls, unless noted: active means hit-call score of the fitted dose curve at least 0.9, where 1 is the maximum; inactive means score below 0.9.

A short description of test [1]: CCTE_Shafer_MEA_dev_network_spike_number: CCTE's Neural Network Formation Assay for Number of Network Spikes, Shafer Lab (AID 2284048).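 Further: synchronized bursts across electrodes counted on days 5 7 9 12 and integrated as AUC.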 The gist of the method:
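Primary rat cortical neurons were seeded at 1.5 x 10^5 cells/well on PEI-coated 16-electrode MEA wells with laminin, exposed from plating day 0, compound renewed at DIV 5 and 9. Network spikes were recorded on days 5, 7, 9, 12 and summarized as trapezoidal AUC versus DMSO.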

Test [2] can be described thus: CCTE_Shafer_MEA_dev_network_spike_peak: CCTE's Neural Network Formation Assay for Mean Number of Electrodes in Network Spike, Shafer Lab (AID 2284049).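 On AC50: fitted for loss of signal meaning fewer electrodes in network spikes than DMSO.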 The gist of the method: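 Continuous 12-day exposure of rat cortical cultures, starting at plating, on MEA plates. Endpoint: electrodes participating in network-spike peaks, AUC across DIV 5–12, DMSO as negative control.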

Test [3] is described as follows: CCTE_Shafer_MEA_dev_spike_duration_mean: CCTE's Neural Network Formation Assay for Mean Spike Duration, Shafer Lab (AID 2284051).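 On AC50: potency for a decrease in mean network spike duration versus DMSO.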 Put shortly: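 Readout is the average length of network spikes, clustered firing across electrodes, summed over DIV 5, 7, 9 and 12 as area under the curve. Neurons from rat cortex developed networks on MEA plates under continuous 12-day exposure.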

Test [4] can be described thus: CCTE_Shafer_MEA_dev_network_spike_duration_std: CCTE's Neural Network Formation Assay for Standard Deviation of Network Spike Duration, Shafer Lab (AID 2284052).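 Further: hits are decreases in network spike duration SD versus DMSO vehicle.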 The gist of the method: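 Read-out is the trapezoidal area-under-the-curve across recordings made on days 5, 7, 9 and 12, fitted in the negative direction against DMSO baseline. Neurons were primary rat cortical cells treated from day 0, with treatment renewed at each feed.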

Test [5] in a line: CCTE_Shafer_MEA_dev_per_network_spike_spike_number_mean: CCTE's Neural Network Formation Assay for Mean Number of Spikes in a Network Spike, Shafer Lab (AID 2284053).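 On AC50: fitted as decrease in spikes per network spike relative to DMSO.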 The gist of the method: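 Continuous twelve-day exposure of developing rat cortical networks grown over 16 microelectrodes per well; spontaneous firing is captured at four time points, and the per-network-spike spike number is integrated over development by trapezoidal AUC.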

The nature of test [6]: CCTE_Shafer_MEA_dev_per_network_spike_spike_percent: CCTE's Neural Network Formation Assay for Percent of Spikes in a Network Spike, Shafer Lab (AID 2284054). Put shortly:
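Primary rat cortical neurons on 16-electrode MEA wells (PEI-coated, laminin at plating), exposed from day 0 with renewal at DIV 5 and 9; spikes within 0.05 s of network-spike peaks over total spikes, AUC across days 5, 7, 9, 12.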

Test [7] can be described thus: CCTE_Shafer_MEA_dev_LDH: CCTE's Lactate Dehydrogenase Assay for Cytotoxicity in the Neural Network Formation Assay, Shafer Lab (AID 2284068; active means hit-call score of the fitted dose curve at least 0.9, where 1 is the maximum;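 further: exposure for twelve days from plating with re-dosing on DIV 5 and 9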). The gist of the method:
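Cytotoxicity companion to network-formation recordings: rat cortical neurons received compound over 12 days of development, re-dosed at DIV 5 and 9 feeds. Viability was inferred from LDH enzyme activity relative to DMSO.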

Test [8] can be described thus: CCTE_Shafer_MEA_dev_AB: CCTE's Alamar Blue Assay for Cytotoxicity in the Neural Network Formation Assay, Shafer Lab (AID 2284083; active means hit-call score of the fitted dose curve at least 0.9, where 1 is the maximum;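 further: resazurin reduction fluorescence as viability of cultured neurons; twelve days of exposure from plating with re-dosing on DIV 5 and 9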). Put shortly:
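Fluorescent resazurin reduction serves as the viability read-out, with DMSO as negative control and baseline. Cells were primary rat cortical neurons grown on MEA plates and dosed from day 0 to day 12, treatment renewed on DIV 5 and 9.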
For orientation: Alamar Blue is a resazurin reagent that responds to reducing activity.

Test [9] can be described thus: CCTE_Shafer_MEA_dev_mutual_information_norm: CCTE's Neural Network Formation Assay for Mutual Information Normalization, Shafer Lab (AID 2284091). Put shortly:
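Rat cortical cultures, 48-well MEA, continuous exposure DIV 0–12 with full media/compound change DIV 5 and 9. Readout: inter-electrode mutual information, AxIS adaptive spike detection; AUC across DIV 5/7/9/12 recordings; DMSO baseline, negative fitting direction.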

Test [10] in a line: CCTE_Shafer_MEA_dev_correlation_coefficient_mean: CCTE's Neural Network Formation Assay for Mean Correlation Coefficient, Shafer Lab (AID 2284093).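 On AC50: well mean pairwise spike train correlation integrated as AUC over recording days 5 to 12; potency fitted for loss of correlation relative to DMSO vehicle wells.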 The gist of the method:
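Read-out: well-mean correlation coefficient of spike trains between electrode pairs, collapsed over four recording days as trapezoidal area-under-the-curve. Developing rat cortical neuron networks grown on MEAs received test chemical continuously from plating.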

The next test concerns DIO2 (gene 1734). In words: CCTE_GLTED_hDIO2: CCTE's human Deiodinase 2 (DIO2) Inhibition Assay, Great Lakes Toxicology and Ecology Division (GLTED) Lab (AID 2284050; active means hit-call score of the fitted dose curve at least 0.9, where 1 is the maximum). Put shortly:
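Cell-free human DIO2 enzyme was incubated with test chemical for 3 h; iodide liberated from substrate was then quantified by the Sandell-Kolthoff reaction (absorbance), run in triplicate. Loss of signal versus DMSO baseline indicated inhibition.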

In a further test the test system is DIO3 (gene 1735). In words: CCTE_GLTED_hDIO3: CCTE's human Deiodinase 3 (DIO3) Inhibition Assay, Great Lakes Toxicology and Ecology Division (GLTED) Lab (AID 2284055; active means hit-call score of the fitted dose curve at least 0.9, where 1 is the maximum;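 further: potency is for inhibition seen as loss of released iodide signal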). The gist of the method:
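Cell-free assay with human DIO3 enzyme produced by adenovirus expression; enzyme incubated with test chemical for 3 hours. Liberated iodide then measured by Sandell-Kolthoff absorbance; loss of signal versus DMSO baseline indicates inhibition, run in triplicate.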

Test [11] is described as follows: UKN2_HCS_IMR90_neural_migration: University of Konstanz (UKN) Leist Lab Neural Crest Cell Migration Assay in human induced IMR90 Pluripotent Stem Cells (UKN2) (AID 2284204). The settings on record: actives raise or lower the signal. The gist of the method:
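iPSC-derived IMR90 neural crest cells on PLO/laminin/fibronectin were seeded around silicone stoppers; after stopper removal, migration in N2-S medium with EGF and FGF ran 24 h before 24 h chemical exposure. Calcein-AM/Hoechst high-content imaging; bidirectional fit versus DMSO.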

Test [12] in a line: IUF_NPC1b_proliferation_BrdU_72hr: Leibniz Research Institute for Environmental Medicine (IUF) 72-hour Neural Progenitor Cell Bromodeoxyuridine (BrdU) Proliferation Assay (NPC1b) (AID 2284207). The gist of the method: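 hNPC spheres (primary, GW 16-19 fetal cortex), single sphere/well, EGF+FGF medium; 72 h compound, no renewal; BrdU pulse last 16 h; luminescent ELISA; activity vs DMSO baseline; growth-factor withdrawal as positive control.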

A short description of test [13]: IUF_NPC1a_proliferation_area_72hr: Leibniz Research Institute for Environmental Medicine (IUF) 72-hour Neural Progenitor Cell Proliferation Area Assay (NPC1a) (AID 2284208). Put shortly: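 Proliferation read as increase in sphere area by phase-contrast imaging over 72 h continuous compound exposure (no renewal) of hNPC spheres grown with EGF/FGF at 37C, 5% CO2. Growth-factor withdrawal served as positive control; DMSO as baseline.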

Test [14] in a line: IUF_NPC1_viability_72hr: Viability Assessment at 72 hours in the Leibniz Research Institute for Environmental Medicine (IUF) Neural Progenitor Cell Proliferation Assay (NPC1) (AID 2284209). Put shortly: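 Human fetal-cortex neural progenitor spheres (0.25–0.35 mm, one per well) grown in EGF/FGF proliferation medium at 37C, pH 7.2-7.6, exposed 72 h without renewal; viability read as alamar blue resazurin-to-resorufin fluorescence relative to DMSO.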

Test [15] in a line: CCTE_Mundy_HCI_Cortical_Synap_Neur_Matur_NeuriteSpotCountPerNeuriteLength: CCTE's Synaptogenesis and Neurite Maturation Assay in rat cortical cells for Neurite Spot Count per Neurite Length, Mundy Lab (AID 2284210). The gist of the method: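 Rat primary cortical cultures, glia arrested with AraC at DIV 5, were dosed with media change at DIV 7 and fixed at DIV 12. Synaptophysin puncta per MAP2-labelled neurite length were quantified by high-content imaging versus DMSO.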

Test [16] can be described thus: CCTE_Mundy_HCI_Cortical_Synap_Neur_Matur_BPCount: CCTE's Synaptogenesis and Neurite Maturation Assay in rat cortical cells for Branch Point Count, Mundy Lab (AID 2284211). The gist of the method: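 Branch point number is quantified by automated imaging of fluorescently labelled neurites and synapses in rat primary cortical neurons exposed from DIV 7 to DIV 12. Activity is analysed relative to DMSO negative control.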

The nature of test [17]: CCTE_Mundy_HCI_Cortical_NOG_NeuriteCount: CCTE's Neurite Outgrowth Assay in rat cortical cells for Neurite Count, Mundy Lab (AID 2284212).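 Further: cells fixed about two days after chemical exposure began.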 Put shortly: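 Neurite number per cell from high-content imaging of betaIII-tubulin immunostaining, with Hoechst nuclear counterstain.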
Test [18] in a line: CCTE_Shafer_MEA_acute_LDH: CCTE's Lactate Dehydrogenase Assay for Cytotoxicity in the Neural Acute Assay, Shafer Lab (AID 2284086; active means hit-call score of the fitted dose curve at least 0.9, where 1 is the maximum;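 further: active means LDH release rises above DMSO vehicle level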). Put shortly: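 Primary rat cortical neurons on 48-well MEA plates, treated on day 13 or 15 post-plating. After the 40-min recording with compound, medium LDH release was read by absorbance at 490 nm. Gain of signal was fitted against DMSO negative control.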

For `O=P(O)(O)OCCC(F)(F)C(F)(F)C(F)(F)C(F)(F)C(F)(F)C(F)(F)F`, the outcome in [1], in test [2], in [3], in test [4], in [5] and in [6] was inactive. For the same compound, the call in test [9] and in [10] was inactive. Moreover, the values for the AC50 in test [7] and in test [8] were 21.5 µM (active) and 24.7 µM (active), respectively.
On to `FC(F)(F)C(F)(F)C(F)(F)C(F)(F)C(F)(F)CCI`, for which the call in [1], in test [4], in test [6] and in test [9] was inactive. In addition, the AC50 (in general, the concentration giving half of the maximal activity seen) in [2] is 22.3 µM (active); in test [3], 15 µM (active); in [5], 15 µM (active); in [7] it was 21.8 µM (active); in test [8] it was 23.9 µM (active); in test [10], 25.2 µM (active).
Take `O=C(O)C(F)(F)C(F)(F)C(F)(F)C(F)(F)C(F)(F)C(F)(F)C(F)(F)C(F)(F)C(F)(F)C(F)F`: the compound was classed as inactive in test [1], in test [2], in test [3], in test [4], in test [5] and in test [6]. Moreover, the compound was classed as inactive in test [7], in [8], in [9] and in test [10]. For the same compound, the AC50 was 59.3 µM (active) with DIO2 (gene 1734) and 138 µM (active) with DIO3 (gene 1735).
With `CCN(Cc1cccc(S(=O)(=O)O)c1)c1ccc(C(=C2C=CC(=[N+](CC)Cc3cccc(S(=O)(=O)O)c3)C=C2)c2ccc(O)cc2S(=O)(=O)[O-])cc1`, the results for the AC50 in the test with DIO2 (gene 1734) and in the test with DIO3 (gene 1735) were 48.5 µM (active) and 51.3 µM (active), respectively.
On to `COC(=O)CCC(F)(F)C(F)(F)C(F)(F)C(F)(F)F`, for which the outcome in test [1], in test [2], in [3], in test [4], in test [5] and in [6] was inactive. Moreover, the compound was called inactive in test [7], in [9] and in [10].
On to `CC(CCl)OP(=O)(OC(C)CCl)OC(C)CCl` (stereo unspecified), for which the compound was called inactive in test [1], in test [2], in test [3], in test [4], in [5] and in test [6]. Further, the compound was classed as inactive in test [7], in test [8], in [9], in [10], in [11] and in test [12]. The compound was classed as inactive in [13], in [14], in test [15], in test [16] and in [17]. The AC50 in test [2], in [3], in [5], in [6] and in test [7] was 50 µM (active) each time.
For `O=C(Cl)C(F)(F)C(F)(F)C(F)(F)C(F)(F)C(F)(F)C(F)(F)C(F)(F)C(F)(F)F`, the AC50 in the test with DIO2 (gene 1734) is 69.4 µM (active).
Turning to `O=C(O)C(F)(F)C(F)(F)C(F)(F)C(F)(F)C(F)(F)C(F)(F)C(F)(F)C(F)(F)Cl`, the compound was classed as inactive in [1], in test [2], in test [3], in test [4], in test [5] and in test [6]. The call in test [7], in test [9] and in test [10] was inactive. In addition, in the test with DIO2 (gene 1734), the AC50 was 100 µM (active).
On to `FC(F)(F)C(F)(F)CNCC(F)(F)C(F)(F)F`, for which the result in test [1], in test [2], in test [3], in test [4], in [5] and in test [6] was inactive. Moreover, the compound was called inactive in [9] and in test [10].
Turning to `OC[C@@H](O)[C@@H](O)[C@H](O)[C@@H](O)CO`, the outcome in test [1], in test [2], in test [3], in [4], in test [5] and in test [6] was inactive. For the same compound, the compound was classed as inactive in test [7], in [8], in [9], in [10], in test [12] and in test [13]. The compound was called inactive in test [14] and in test [15].
For `CCCCC(CC)COP(=O)(O)OCC(CC)CCCC` (stereo unspecified), the compound was classed as inactive in test [18].
`O=C(O)C=C(C(F)(F)F)C(F)(F)F`: the outcome in test [1], in test [2], in [3], in test [4], in test [5] and in [6] was inactive. Further, the outcome in test [7], in test [9] and in [10] was inactive.
In the case of `O=S(=O)(OCCOC(F)(F)F)C(F)(F)F`, the call in test [1], in test [2], in test [3], in test [4], in test [5] and in [6] was inactive. The outcome in test [9] and in test [10] was inactive.
Turning to `N=C(N)C(F)(F)C(F)(F)C(F)(F)C(F)(F)C(F)(F)C(F)(F)C(F)(F)F`, the compound was classed as inactive in test [1], in test [3], in test [4], in test [5], in test [6] and in test [9]. In addition, the AC50 was 26.8 µM (active) in [2], 24.5 µM (active) in test [7], 23.9 µM (active) in test [8] and 15 µM (active) in test [10].
